Molecules are shown by their SMILES. Values joined by “and” are separate entries in the source; they are usually repeats but may differ in a detail not shown here. Equal entries are not always repeated. Some compounds were tested as several samples or in several runs, with calls that do not always agree. Active and inactive are the calls of the source. The calls were made as follows: active = hit-call score of the fitted dose curve at least 0.9, where 1 is the maximum; inactive = score below 0.9.

Experiment [1] is described as follows: ATG_Ets_CIS: Attagene CIS-FACTORIAL HepG2 Assay for human Erythroblast Transformation Specific (ETS) (AID 2282941). The note with it: HepG2 ETS cis-reporter transcription, actives raise or lower the signal. Summed up: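 Endogenous transcription factor activity read as reporter mRNA via RT-PCR and capillary electrophoresis, with gain or loss fitted bidirectionally against DMSO. Human HepG2 liver cells, transiently transfected CIS reporter constructs, 24 h exposure.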

Experiment [2] can be described thus: ATG_FoxO_CIS: Attagene CIS-FACTORIAL HepG2 Assay for human Forkhead box O (FoxO) (AID 2282943). The note with it: HepG2 Attagene cis-reporter, FoxO element, mRNA; actives raise or lower the signal. In a few lines:
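Read-out: fluorescence of 6-FAM-labelled reporter cDNA fragments resolved by capillary electrophoresis. Transiently transfected HepG2 cells were dosed for 24 h; activity fitted in both directions relative to DMSO controls.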

A short description of experiment [3]: ATG_GATA_CIS: Attagene CIS-FACTORIAL HepG2 Assay for human GATA Binding Protein (AID 2282944). The note with it: HepG2 GATA cis-element reporter, Attagene multiplex mRNA; actives raise or lower the signal. Summed up:
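Transfected cis-reporter HepG2 cells were treated with chemicals for 24 hours. Total RNA was then converted to cDNA, amplified with reporter-specific primers and analysed by fluorescent capillary electrophoresis, using DMSO-treated wells as baseline.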

Experiment [4] in a line: ATG_GLI_CIS: Attagene CIS-FACTORIAL HepG2 Assay for human Zinc Finger Protein GLI1 (AID 2282945). The note with it: HepG2, Attagene cis-factorial reporter mRNA, GLI element; actives raise or lower the signal. In a few lines: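 Transiently transfected HepG2 cells report endogenous transcription factor activity via cis-element-driven reporter units. After 24 h compound exposure, reporter mRNA was measured by RT-PCR with capillary electrophoresis; bidirectional fitting against DMSO baseline.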

Experiment [5] in a line: ATG_ISRE_CIS: Attagene CIS-FACTORIAL HepG2 Assay for human Interferon Regulatory Factor 1 (IRF1) binding to an Interferon-Stimulated Response Element (ISRE) (AID 2282948). The note with it: HepG2 ISRE cis-reporter (Attagene), mRNA transcription readout; actives raise or lower the signal. In a few lines:
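Endogenous transcription factor activity read as reporter transcript abundance via RT-PCR and capillary electrophoresis. HepG2 cells transiently transfected, 24 h chemical exposure. Gain or loss fitted against DMSO baseline.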

Experiment [6] can be described thus: ATG_M_32_CIS: Attagene CIS-FACTORIAL HepG2 Assay for M32 Transcription Factor (Internal Marker) (AID 2282949).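 Also: background control marker of the multiplexed CIS panel rather than a real target.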 The note with it: HepG2 Attagene cis-factorial M32 reporter, mRNA; actives raise or lower the signal. In a few lines:
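HepG2 human liver cells transiently transfected with cis-promoter-driven multiple reporter transcription units, dosed 24 h. Reporter mRNA quantified by RT-PCR, FAM-labelled primer extension, HpaI digest and capillary electrophoresis; bidirectional fit versus DMSO baseline.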

The nature of experiment [7]: ATG_M_06_CIS: Attagene CIS-FACTORIAL HepG2 Assay for M06 Transcription Factor (Internal Marker) (AID 2282950). The note with it: HepG2 Attagene CIS-FACTORIAL M06 internal marker reporter; actives raise or lower the signal. Summed up: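 Cells (HepG2, transiently carrying cis-driven reporter units) receive chemical for 24 h before RNA isolation. Reporter cDNA is PCR-amplified, FAM-labelled by primer extension, HpaI-digested and sized on a capillary analyser.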

For experiment [8], the target named is Paired box protein Pax-6 (Homo sapiens) (UniProt P26367). Description: ATG_Pax6_CIS: Attagene CIS-FACTORIAL HepG2 Assay for human Paired Box 6 (PAX6) (AID 2282956). The note with it: HepG2 CIS-FACTORIAL PAX6 reporter transcription, RNA readout; actives raise or lower the signal. Summed up:
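Read-out is reporter transcript level, measured by RT-PCR with fluorescent primer extension and capillary electrophoresis after 24 h dosing of transfected HepG2 cells. Activity in either direction fitted relative to DMSO control.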

Experiment [9] in a line: ATG_PXRE_CIS: Attagene CIS-FACTORIAL HepG2 Assay for human Pregnane X Receptor Element (PXRE) (AID 2282957). The note with it: HepG2 Attagene CIS-FACTORIAL PXRE reporter, mRNA; actives raise or lower the signal. Summed up: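 After a 24 h chemical incubation, total RNA from transfected HepG2 cells was reverse-transcribed and reporter cDNA amplified, FAM-labeled, HpaI-digested and sized by capillary electrophoresis. DMSO served as baseline for bidirectional curve fitting.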

The nature of experiment [10]: ATG_Sox_CIS: Attagene CIS-FACTORIAL HepG2 Assay for human SRY-box transcription factor (SOX) (AID 2282960). The note with it: HepG2 Attagene cis-factorial SOX reporter, mRNA; actives raise or lower the signal. Summed up:
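Transient MRTU transfection of HepG2; 24 h compound incubation; TriZol RNA, oligo(dT) RT, PCR, 6-FAM primer extension, HpaI cut, CE. Bidirectional fit, DMSO = baseline.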

The target in experiment [11] is Transcription factor Sp1 (Homo sapiens) (UniProt P08047). The experiment in a line: ATG_Sp1_CIS: Attagene CIS-FACTORIAL HepG2 Assay for human Specificity Protein 1 (Sp1) (AID 2282961). The note with it: HepG2 Sp1 cis-reporter transcription, actives raise or lower the signal. Summed up:
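Endogenous Sp1 activity was gauged in human liver HepG2 cells bearing transfected reporter units under a cis-regulating promoter. After 24 h dosing, reporter mRNA was quantified by RT-PCR with capillary electrophoresis, and activity fitted bidirectionally versus DMSO.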

Experiment [12] is described as follows: ATG_SREBP_CIS: Attagene CIS-FACTORIAL HepG2 Assay for human Sterol Regulatory Element Binding (SREBP) (AID 2282962). The note with it: HepG2 Attagene cis-factorial SREBP reporter, mRNA; actives raise or lower the signal. In a few lines: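 Endogenous SREBP activity read as cis-element-driven reporter transcript in transiently transfected HepG2, 24 h post-dosing; quantified via RT-PCR plus capillary electrophoresis of fluorescent fragments. Gain or loss of signal fitted relative to DMSO baseline.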

Experiment [13] has as its target Signal transducer and activator of transcription 3 (Homo sapiens) (UniProt P40763). The experiment in a line: ATG_STAT3_CIS: Attagene CIS-FACTORIAL HepG2 Assay for human Signal Transducer and Activator of Transcription 3 (STAT3) (AID 2282963). The note with it: HepG2, Attagene cis-factorial STAT3 reporter transcription; actives raise or lower the signal. In a few lines:
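Fluorescence intensity of 6-FAM-labelled reporter fragments, separated by capillary electrophoresis after RT-PCR, gave the signal. Cells were HepG2 transfected with cis-element reporter units and treated 24 h; fitting was bidirectional relative to DMSO.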

A short description of experiment [14]: ATG_TA_CIS: Attagene CIS-FACTORIAL HepG2 Assay for human TA Basal Promoter (AID 2282964). The note with it: HepG2 Attagene CIS-factorial TA basal promoter reporter; actives raise or lower the signal. Summed up:
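Background internal-marker endpoint from a 52-component HepG2 cis-reporter panel. Cells treated 24 h; reporter transcripts quantified via RT-PCR and CE fluorescence against DMSO baseline.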

Experiment [15] is described as follows: ATG_TCF_b_cat_CIS: Attagene CIS-FACTORIAL HepG2 Assay for human T-Cell-Factor with beta-catenin (TCF/b-cat) (AID 2282965). The note with it: HepG2 TCF/beta-catenin cis-reporter transcription, actives raise or lower the signal. In a few lines: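 HepG2, transient MRTU transfection, cis-element-driven reporters (endogenous TFs). 24 h compound exposure. Readout: reporter mRNA by RT-PCR + 6-FAM primer extension, HpaI digest, capillary electrophoresis. Gain/loss fit vs DMSO baseline.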

A short description of experiment [16]: ATG_TAL_CIS: Attagene CIS-FACTORIAL HepG2 Assay for human TAL Basal Promoter (AID 2282966).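 Also: background control endpoint measuring basal TAL promoter reporter mRNA not a specific factor.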 The note with it: HepG2 Attagene cis-factorial TAL promoter reporter; actives raise or lower the signal. Summed up:
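Basal-promoter background-control endpoint from a multiplexed HepG2 reporter panel. Cells were exposed 24 h, then reporter mRNA was read by RT-PCR/CE fluorescence and fitted in both directions relative to DMSO.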

Experiment [17] has as its target Transcriptional activator Myb (Homo sapiens) (UniProt P10242). Description: ATG_Myb_CIS: Attagene CIS-FACTORIAL HepG2 Assay for human Myeloblastosis (Myb) Proto-Oncogene Transcription Factor (AID 2282986). The note with it: HepG2 Attagene CIS-FACTORIAL Myb reporter transcription; actives raise or lower the signal. Summed up: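 Steps: transfect HepG2 with cis-regulated reporter units; dose with chemical for 24 h; isolate RNA, reverse-transcribe, PCR-amplify and FAM-label reporter sequences; digest with HpaI; resolve by capillary electrophoresis. Activity fitted in both directions relative to DMSO.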

Experiment [18] has as its target Myc proto-oncogene protein (Homo sapiens) (UniProt P01106). The experiment in a line: ATG_Myc_CIS: Attagene CIS-FACTORIAL HepG2 Assay for human Myelocytomatosis (Myc) Proto-Oncogene Transcription Factor (AID 2282990). The note with it: HepG2, Attagene cis-reporter transcription factor activity; actives raise or lower the signal. Summed up:
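Read-out: fluorescent reporter mRNA fragments resolved by capillary electrophoresis after RT-PCR. Human HepG2 liver cells carried transfected cis-element reporter units and were dosed for 24 h. Gain or loss of signal fitted relative to DMSO baseline.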

Experiment [19] in a line: ATG_Oct_MLP_CIS: Attagene CIS-FACTORIAL HepG2 Assay for human Octamer-Binding Transcription Factor (Oct) (AID 2282993). The note with it: HepG2 Attagene cis-factorial Oct reporter, mRNA; actives raise or lower the signal. Summed up:
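Using HepG2 cells bearing transfected cis-reporter constructs, mRNA induction was read after 24 h by fluorescent RT-PCR and capillary electrophoresis, with DMSO defining baseline for gain- or loss-of-signal fits.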

Read-out in the next experiment: CD40, CD40 (gene 958)
The experiment in a line: BSK_SAg_CD40: BioMAP Diversity Plus: SAg Assay for CD40 Biomarker Activity (AID 2283088). The note with it: primary human HUVEC with PBMC; actives raise or lower the signal. In a few lines: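 HUVEC plus PBMC co-culture, superantigen-activated, with CD40 read by ELISA 24 h after dosing. Curves fitted in both directions against DMSO. Overt cytotoxicity checked by parallel SRB total-protein staining.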

Transcriptional activator Myb (Homo sapiens), sequence (P10242 whole entry, looked up): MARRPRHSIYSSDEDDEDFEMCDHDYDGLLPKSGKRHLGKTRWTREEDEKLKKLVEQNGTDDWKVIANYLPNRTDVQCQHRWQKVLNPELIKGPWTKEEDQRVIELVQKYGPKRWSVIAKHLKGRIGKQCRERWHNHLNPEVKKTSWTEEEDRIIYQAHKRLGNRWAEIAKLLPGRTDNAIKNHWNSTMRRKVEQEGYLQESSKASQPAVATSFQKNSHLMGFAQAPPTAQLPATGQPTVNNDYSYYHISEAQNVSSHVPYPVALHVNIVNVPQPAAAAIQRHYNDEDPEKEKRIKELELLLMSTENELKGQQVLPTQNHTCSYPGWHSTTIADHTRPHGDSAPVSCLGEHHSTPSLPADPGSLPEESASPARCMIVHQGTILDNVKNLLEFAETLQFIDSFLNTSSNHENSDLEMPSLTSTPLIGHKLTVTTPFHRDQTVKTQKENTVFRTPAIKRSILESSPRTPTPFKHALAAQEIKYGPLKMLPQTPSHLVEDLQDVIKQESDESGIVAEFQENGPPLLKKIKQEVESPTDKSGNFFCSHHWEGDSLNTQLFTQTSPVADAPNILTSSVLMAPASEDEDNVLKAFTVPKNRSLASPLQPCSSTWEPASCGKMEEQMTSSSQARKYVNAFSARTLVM
Myc proto-oncogene protein (Homo sapiens), sequence (P01106 whole entry, looked up, the tested form may be a part): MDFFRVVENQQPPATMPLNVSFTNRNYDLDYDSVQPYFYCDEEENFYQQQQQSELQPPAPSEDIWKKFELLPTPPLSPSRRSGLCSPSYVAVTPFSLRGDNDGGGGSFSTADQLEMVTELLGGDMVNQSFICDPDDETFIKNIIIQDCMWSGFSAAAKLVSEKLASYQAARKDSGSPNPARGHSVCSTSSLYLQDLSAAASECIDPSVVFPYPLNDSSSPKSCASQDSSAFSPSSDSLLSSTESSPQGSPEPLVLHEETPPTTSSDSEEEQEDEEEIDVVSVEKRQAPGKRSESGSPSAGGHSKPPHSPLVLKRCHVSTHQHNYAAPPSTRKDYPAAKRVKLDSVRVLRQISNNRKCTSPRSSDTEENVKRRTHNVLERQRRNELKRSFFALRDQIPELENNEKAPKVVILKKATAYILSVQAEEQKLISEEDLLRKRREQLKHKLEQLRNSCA
Transcription factor Sp1 (Homo sapiens), sequence (P08047 whole entry, looked up): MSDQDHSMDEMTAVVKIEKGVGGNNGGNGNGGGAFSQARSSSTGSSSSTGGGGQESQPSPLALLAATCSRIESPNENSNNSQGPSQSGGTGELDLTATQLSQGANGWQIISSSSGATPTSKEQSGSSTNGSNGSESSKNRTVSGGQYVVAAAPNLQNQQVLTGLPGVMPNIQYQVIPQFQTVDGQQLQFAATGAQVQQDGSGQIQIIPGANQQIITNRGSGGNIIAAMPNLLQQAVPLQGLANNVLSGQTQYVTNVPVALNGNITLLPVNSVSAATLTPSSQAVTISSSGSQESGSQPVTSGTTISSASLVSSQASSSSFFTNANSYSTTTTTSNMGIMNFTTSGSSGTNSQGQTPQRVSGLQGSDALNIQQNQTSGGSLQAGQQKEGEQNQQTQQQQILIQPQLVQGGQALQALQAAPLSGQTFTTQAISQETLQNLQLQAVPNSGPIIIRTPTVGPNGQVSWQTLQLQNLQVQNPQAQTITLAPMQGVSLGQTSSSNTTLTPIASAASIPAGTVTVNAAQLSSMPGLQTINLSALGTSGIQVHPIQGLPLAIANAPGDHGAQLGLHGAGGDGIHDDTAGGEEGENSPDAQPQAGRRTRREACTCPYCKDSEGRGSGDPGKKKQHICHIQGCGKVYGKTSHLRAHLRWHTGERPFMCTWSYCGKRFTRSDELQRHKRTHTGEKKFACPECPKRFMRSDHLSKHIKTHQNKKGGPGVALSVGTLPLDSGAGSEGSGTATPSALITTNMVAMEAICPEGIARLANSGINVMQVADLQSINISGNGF
Paired box protein Pax-6 (Homo sapiens), sequence (P26367 whole entry, looked up): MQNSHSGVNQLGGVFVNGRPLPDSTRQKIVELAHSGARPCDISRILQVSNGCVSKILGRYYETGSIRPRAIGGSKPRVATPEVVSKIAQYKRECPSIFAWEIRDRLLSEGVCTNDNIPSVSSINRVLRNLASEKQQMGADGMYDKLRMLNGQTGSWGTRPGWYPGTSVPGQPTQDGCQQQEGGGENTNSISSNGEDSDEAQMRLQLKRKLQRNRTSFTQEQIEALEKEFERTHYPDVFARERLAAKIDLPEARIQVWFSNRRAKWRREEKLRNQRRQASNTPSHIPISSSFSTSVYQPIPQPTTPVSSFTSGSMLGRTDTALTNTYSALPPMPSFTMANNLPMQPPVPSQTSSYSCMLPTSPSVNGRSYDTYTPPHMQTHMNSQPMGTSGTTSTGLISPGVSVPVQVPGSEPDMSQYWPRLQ
Signal transducer and activator of transcription 3 (Homo sapiens), sequence (P40763 whole entry, looked up, the tested form may be a part): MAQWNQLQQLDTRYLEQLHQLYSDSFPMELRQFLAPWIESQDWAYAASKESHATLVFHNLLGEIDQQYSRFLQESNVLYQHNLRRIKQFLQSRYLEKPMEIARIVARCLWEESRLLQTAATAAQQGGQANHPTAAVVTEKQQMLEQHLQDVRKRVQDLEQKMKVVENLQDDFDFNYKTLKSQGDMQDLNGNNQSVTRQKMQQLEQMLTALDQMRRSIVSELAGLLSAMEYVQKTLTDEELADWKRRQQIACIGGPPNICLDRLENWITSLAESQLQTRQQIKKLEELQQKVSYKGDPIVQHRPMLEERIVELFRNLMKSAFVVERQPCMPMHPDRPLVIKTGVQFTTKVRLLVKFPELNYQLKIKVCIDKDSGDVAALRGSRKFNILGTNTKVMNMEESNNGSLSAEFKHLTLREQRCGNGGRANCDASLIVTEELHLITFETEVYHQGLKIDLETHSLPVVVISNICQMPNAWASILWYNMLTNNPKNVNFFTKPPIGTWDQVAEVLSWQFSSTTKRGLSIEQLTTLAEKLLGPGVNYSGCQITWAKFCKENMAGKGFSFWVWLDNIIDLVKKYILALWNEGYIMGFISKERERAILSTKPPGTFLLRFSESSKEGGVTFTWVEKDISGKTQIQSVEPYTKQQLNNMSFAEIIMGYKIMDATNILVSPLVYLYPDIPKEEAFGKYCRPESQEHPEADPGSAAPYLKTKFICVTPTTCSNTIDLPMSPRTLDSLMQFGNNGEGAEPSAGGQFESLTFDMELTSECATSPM

As to `O=C(C1CCCCC1)N1CC(=O)N2CCc3ccccc3C2C1` (configuration not stated), the call in [1], in [2], in experiment [3], in [4], in [5] and in experiment [6] was inactive. The compound was classed as inactive in experiment [7], in experiment [8], in [10], in experiment [11], in experiment [12] and in [13]. The compound was classed as inactive in experiment [14], in experiment [15], in [16], in [17], in [18] and in experiment [19]. Moreover, the AC50 in experiment [9] is 7.1 µM (active).
With `CC[N+](CC)(CC(=O)Nc1c(C)cccc1C)Cc1ccccc1`, the result in experiment [1], in [2], in [3], in [4], in experiment [5] and in experiment [6] was inactive. Besides, the result in experiment [7], in experiment [8], in experiment [10], in experiment [11], in [12] and in experiment [13] was inactive. The compound was classed as inactive in experiment [14], in experiment [15], in experiment [16], in experiment [17], in experiment [18] and in experiment [19]. For the same compound, the outcome with CD40, CD40 (gene 958) was inactive. For the same compound, the AC50 in experiment [9] was 32.4 µM (active).
For the compound `CCCCC(CC)COC(=O)C=Cc1ccc(OC)cc1` (configuration not stated), in the experiment with CD40, CD40 (gene 958), the AC50 was 32.1 µM (active) and 31.9 µM (active).
On to `O=C(O)/C=C\C(=O)O`, for which the compound was classed as inactive in [1], in [2], in [3], in experiment [4], in [5] and in experiment [6]. For the same compound, the compound was called inactive in experiment [7], in [8], in experiment [10], in [11], in experiment [12] and in [13]. Further, the call in experiment [14], in experiment [15], in [16], in experiment [17], in [18] and in experiment [19] was inactive. Besides, the AC50 in experiment [9] is 41.1 µM (active).
On to `COc1ccc(C(=O)c2ccccc2O)c(O)c1`, for which, in the experiment with CD40, CD40 (gene 958), the concentration at half-maximal activity (AC50) was 29.9 µM (active) and the result was inactive.
Take `CC[N+](CC)(CC(=O)Nc1c(C)cccc1C)Cc1ccccc1` (tested in a mixture with another compound): the call in experiment [1], in experiment [2], in experiment [3], in experiment [4], in experiment [5] and in [6] was inactive. The compound was called inactive in experiment [7], in experiment [8], in experiment [10], in [11], in experiment [12] and in [13]. For the same compound, the compound was called inactive in experiment [14], in experiment [15], in experiment [16], in experiment [17], in experiment [18] and in [19]. Further, the outcome with CD40, CD40 (gene 958) was inactive. For the same compound, in experiment [9], the AC50 is 21.8 µM (active).
Take `C1CN(CCOCCN2CCOCC2)CCO1`: in the experiment with CD40, CD40 (gene 958), the outcome was inactive.

Source of the values: PubChem BioAssay (EPA / NIEHS).
